Source: PubChem BioAssay (Tox21)
“And” between values parts separate entries of the source, which are not always exact repeats. Identical values can stand only once. Inconclusive results are not listed. Some compounds were tested as several samples or in several runs, with calls that do not always agree. The source made the active and inactive calls. Unless noted, calls come from the whole dose curve; as a rule, active = well fitted curve in the direction sought with a large enough effect in the repeat runs; inconclusive = weak or mixed curves; inactive = no such curve, though single readings can be large; an effect the other way counts as inactive or inconclusive.

What was measured:
[1] = A CellTox Green Cytotoxicity Assay to monitor cytotoxicity in HepG2 cells - 8 hour (AID 1224890); note: nearly all actives have a fitted effect of over 45% in size; note: potency is the fitted concentration of half-maximal effect
How it was run: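 Real-time, homogeneous cytotoxicity readout: dead-cell DNA staining by CellTox Green in HepG2 monolayers, fluorescence measured at timed intervals up to 40 h of continuous compound exposure.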

[2] = qHTS assay to identify small molecule antagonists of the estrogen receptor alpha (ER-alpha) signaling pathway using the BG1 cell line in the presence of 0.1 nM 17-beta-estradiol - cell viability counter screen (AID 1259241); note: nearly all actives have a fitted effect of over 40% in size; note: potency is the fitted concentration of half-maximal effect
How it was run: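 Following 5 days in phenol red-free medium with charcoal-stripped serum, VM7Luc4E2 cells received test compounds alongside 0.1 nM 17beta-estradiol (final) at 37C for 22 hr. Live cells were then quantified via protease-substrate fluorescence.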

[3] = qHTS assay to identify small molecule antagonists of the androgen receptor (AR) signaling pathway using the MDA cell line in the presence of 0.5 nM R1881 - cell viability counter screen (AID 1259242); note: nearly all actives have a fitted effect of over 45% in size
How it was run: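 Cytotoxicity toward MDA-kb2 cells is measured by CellTiter-Fluor live-cell protease fluorescence after 16 hr compound exposure at 37C in the presence of 0.5 nM R1881 stimulator.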

[4] = qHTS assay to identify small molecule HDAC inhibitors (AID 1259364); note: top concentration of the series differs between compounds; nearly all actives have a fitted effect of over 45% in size
How it was run: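 Homogeneous cell-based luminescent assay of endogenous class I/II HDAC activity; HCT-116 cells, 2 h compound exposure, 30 min HDAC-Glo development at RT.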

[5] = qHTS assay to identify small molecule HDAC inhibitors - cell viability counter screen (AID 1259365); note: series mostly up to about 92 µM; nearly all actives have a fitted effect of over 50% in size
How it was run: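 HCT-116 wild-type, overnight attachment; 2hr drug exposure, 37C; CellTiter-Glo luminescent ATP readout after 30min RT.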

[6] = qHTS assay to identify small molecule agonists of the sonic hedgehog signaling (Shh) pathway - cell viability counter screen (AID 1259366); note: nearly all actives have a fitted effect of over 50% in size; note: potency is the fitted concentration of half-maximal effect
How it was run: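 Compounds in DMSO were pin-transferred onto 3T3 Gli1-Luc cells that had settled 4hr; plates then stood 24hr at 37C and 5% CO2. One hour before the end, CellTiter-Fluor was added and fluorescence recorded.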

[7] = qHTS assay to identify small molecule antagonists of the sonic hedgehog signaling (Shh) pathway - cell viability counter screen (AID 1259367); note: nearly all actives have a fitted effect of over 55% in size; note: potency is the fitted concentration of half-maximal effect
How it was run: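 NIH/3T3-derived Gli1-Luc reporter cells (2,000 per well) rested 4 hr at 37 C, then received DMSO compounds plus conditioned medium. After 23 hr of treatment, CellTiter-Fluor was added for 1 hr at 37C and fluorescence read.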

[8] = qHTS assay to identify small molecule agonists of the sonic hedgehog signaling (Shh) pathway (AID 1259368; calls by dose curve;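 note: NIH/3T3-derived 3T3Gli1-Luc cells carrying a stable Gli1-driven firefly luciferase reporter; series mostly up to about 92 µM; nearly all actives have a fitted effect of over 15% in size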)
How it was run: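 Steps: seed 3T3 Gli1-Luc cells, incubate 4 hr at 37 C, pin-transfer compounds in DMSO alongside a positive control, incubate 24 hr, add luciferase detection reagent, wait 30 min at room temperature, read luminescence.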

[9] = qHTS assay to identify small molecule agonists of the androgen receptor (AR) signaling pathway in the presence of an antagonist - cell viability counter screen (AID 1259379); note: nearly all actives have a fitted effect of over 25% in size; note: potency is the fitted concentration of half-maximal effect
How it was run: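 Fluorescence from CellTiter-Fluor, added after 15 hr and read 1 hr later, gave cell viability. Cells were MDA-kb2 exposed to compounds (15 concentrations) in the presence of 3.0uM nilutamide at 37C, 0% CO2.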

[10] = qHTS assay to identify small molecule agonists of the estrogen receptor beta (ER-beta) signaling pathway - cell viability counter screen (AID 1259380); note: nearly all actives have a fitted effect of over 30% in size
How it was run: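 Same-well viability counter screen. Cells: ER-beta-UAS-bla HEK293T, plated 6 hr before compound, in 2% charcoal-stripped FBS. Compound exposure 16 hr, 37C; viability by CellTiter-Glo luminescence after 30 min at room temperature.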

[11] = qHTS assay to identify small molecule antagonists of the estrogen receptor beta (ER-beta) signaling pathway - cell viability counter screen (AID 1259382); note: series mostly up to about 92 µM; nearly all actives have a fitted effect of over 55% in size
How it was run: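 Following a 6 hr plating period, HEK293T cells carrying a UAS-driven beta-lactamase reporter under ER-beta control received compounds and 1nM E2 (final). After 16 hr at 37C and 2 hr substrate loading, CellTiter-Glo luminescence indicated viability.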

[12] = qHTS assay to identify small molecule agonists or antagonists of the thyroid stimulating hormone receptor (TSHR) signaling pathway - wild type cell line counter screen (AID 1259384; calls by dose curve)
How it was run: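 Wild-type HEK293 cells were plated 18 h at 37 C/5% CO2, pin-dosed with compound plus Ro20-1724 medium, held 30 min at room temperature, then given cAMP-d2 and anti-cAMP-cryptate; fluorescence was read after 1 h. Fifteen concentrations, triplicate.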

[13] = biological target: Estrogen receptor (Homo sapiens) (UniProt P03372); assay: qHTS assay to identify small molecule antagonists of the estrogen receptor alpha (ER-alpha) signaling pathway using the BG1 cell line in the presence of 0.1 nM 17-beta-estradiol (AID 1259244); note: nearly all actives have a fitted effect of over 50% in size; note: potency is the fitted concentration of half-maximal effect
How it was run: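 After 5 days in hormone-depleted medium (charcoal-stripped serum, no phenol red), VM7Luc4E2 cells were seeded, incubated 24 h, then co-treated with compound and 0.1 nM (final) estradiol for 22 h before luminescence detection.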

[14] = qHTS assay to identify small molecule phospholipidosis (PLD) inducers (AID 1259344; active = well fitted curve in the direction sought with a large enough effect; an effect the other way counts as inactive or inconclusive)
How it was run: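 HepG2 cells on collagen I, attached 4 h at 37 C, were co-treated with compound and LipidTOX Red dye for 24 h at 37 C, then fixed with paraformaldehyde plus Hoechst 33342 and imaged by high-content microscopy for phospholipid accumulation.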

[15] = qHTS assay to identify small molecule antagonists of the sonic hedgehog signaling (Shh) pathway (AID 1259369; calls by dose curve; note: nearly all actives have a fitted effect of over 45% in size; note: potency is the fitted concentration of half-maximal effect)
How it was run: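 Inhibition of Shh signalling is measured as reduced Gli1-response-element firefly luciferase output in an NIH/3T3-derived stable reporter clone stimulated with conditioned medium for 24hr.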

[16] = biological target: Estrogen receptor beta (Homo sapiens) (UniProt Q92731); assay: qHTS assay to identify small molecule agonists of the estrogen receptor beta (ER-beta) signaling pathway (AID 1259377; active = well fitted activation curve with a large enough effect in the signal ratio in the repeat runs, not every such curve was filed as active; the % refers to the signal ratio)
How it was run: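 qHTS in ER-beta-UAS-bla HEK293T cells: 6 hr settling, then 16 hr compound at 37C, then LiveBLAzer substrate 2 h at RT before fluorescence reading.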

[17] = biological target: Estrogen receptor beta (Homo sapiens) (UniProt Q92731); assay: qHTS assay to identify small molecule antagonists of the estrogen receptor beta (ER-beta) signaling pathway (AID 1259378; active = well fitted inhibition curve with a large enough effect in the signal ratio in the repeat runs, not every such curve was filed as active; the % refers to the signal ratio)
How it was run: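 ER-beta-UAS-bla HEK293T (GripTite) cells in 2% charcoal-stripped FBS medium were preincubated 6 hr at 37C, dosed with compound, then stimulated with 1 nM E2 (final) for 16 hr; beta-lactamase reporter read by B/G FRET fluorescence after 2 hr substrate loading.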

[18] = biological target: Estrogen receptor (Homo sapiens) (UniProt P03372); assay: qHTS assay to identify small molecule agonists of the estrogen receptor alpha (ER-alpha) signaling pathway in the presence of an antagonist (AID 1259383; calls by dose curve; note: top concentration of the series differs between compounds; nearly all actives have a fitted effect of over 15% in size)
How it was run: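 Cells are hormone-deprived for 5 days (charcoal-stripped FBS, no phenol red), plated for 24hr, spiked with 10.0nM ICI-182,780, then dosed at 15 concentrations. After 22hr at 37C, ONE-Glo luminescence reports ERE-luciferase activity.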

Measured: Potency

Estrogen receptor (Homo sapiens), sequence (P03372 whole entry, looked up): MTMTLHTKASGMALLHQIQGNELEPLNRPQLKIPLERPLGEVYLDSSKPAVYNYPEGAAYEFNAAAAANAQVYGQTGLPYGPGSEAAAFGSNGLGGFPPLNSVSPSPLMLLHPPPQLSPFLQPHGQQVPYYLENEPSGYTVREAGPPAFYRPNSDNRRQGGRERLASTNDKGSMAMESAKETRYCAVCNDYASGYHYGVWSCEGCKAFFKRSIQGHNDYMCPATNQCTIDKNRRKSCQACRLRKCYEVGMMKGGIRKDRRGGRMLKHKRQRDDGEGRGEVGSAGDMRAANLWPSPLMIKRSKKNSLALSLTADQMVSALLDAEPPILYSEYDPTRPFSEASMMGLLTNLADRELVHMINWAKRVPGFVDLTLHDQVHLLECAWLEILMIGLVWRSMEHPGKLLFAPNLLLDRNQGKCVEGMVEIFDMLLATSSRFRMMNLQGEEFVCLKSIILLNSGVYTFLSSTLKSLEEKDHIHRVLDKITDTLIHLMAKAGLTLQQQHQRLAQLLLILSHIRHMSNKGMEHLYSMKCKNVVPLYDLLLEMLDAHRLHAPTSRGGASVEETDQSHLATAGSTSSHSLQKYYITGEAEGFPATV
Estrogen receptor beta (Homo sapiens), sequence (Q92731 whole entry, looked up): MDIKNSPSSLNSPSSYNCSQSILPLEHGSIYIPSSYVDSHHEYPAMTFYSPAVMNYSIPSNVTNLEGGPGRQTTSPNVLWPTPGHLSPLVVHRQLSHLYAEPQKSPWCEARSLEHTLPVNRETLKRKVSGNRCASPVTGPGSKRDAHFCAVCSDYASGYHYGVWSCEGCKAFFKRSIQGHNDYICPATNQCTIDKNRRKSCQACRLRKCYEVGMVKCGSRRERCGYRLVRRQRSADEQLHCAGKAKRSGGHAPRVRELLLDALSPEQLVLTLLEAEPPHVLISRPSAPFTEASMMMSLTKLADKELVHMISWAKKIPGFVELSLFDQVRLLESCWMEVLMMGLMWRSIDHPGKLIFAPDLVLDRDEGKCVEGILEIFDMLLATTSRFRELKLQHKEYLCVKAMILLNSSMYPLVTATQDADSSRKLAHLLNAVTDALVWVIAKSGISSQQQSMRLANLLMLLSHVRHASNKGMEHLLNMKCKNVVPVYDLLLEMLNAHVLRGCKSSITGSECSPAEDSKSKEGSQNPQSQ

C=C(C)C(=O)OCC(CC)(COC(=O)C(=C)C)COC(=O)C(=C)C
inactive: [2] | [3] | [4] | [5] | [6] | [7] | [8] | [9] | [10] | [11] | [12]
inactive and 42.9 µM (active): [1]

NCCc1ccc(O)c(O)c1
24.4 µM (active) and inactive: [6]
30.7 µM (active) and inactive: [7]
54.6 µM (active) and inactive: [9]
active: [2] 34.5 µM | [13] 2.44 µM | [15] 0.866 µM
inactive: [1] | [14] | [4] | [5] | [8] | [16] | [17] | [10] | [11] | [18]

CC1COc2ccccc2N1C(=O)C(Cl)Cl (configuration not stated)
active: [15] 15.3 µM
inactive: [1] | [2] | [3] | [4] | [5] | [6] | [8] | [16] | [17] | [10] | [11] | [18] | [12]

CNC[C@H](O)[C@@H](O)[C@H](O)[C@H](O)CO
inactive: [1] | [2] | [3] | [14] | [4] | [5] | [6] | [7] | [8] | [16] | [17] | [9] | [10] | [11] | [12]

Cc1ccc(C(=O)O)o1
inactive: [1] | [2] | [3] | [4] | [5] | [6] | [7] | [8] | [15] | [16] | [17] | [9] | [10] | [11] | [12]

C[C@@H](O)[C@H]1C(=O)N2C(C(=O)O)=C(S[C@@H]3CN[C@H](C(=O)N(C)C)C3)[C@H](C)[C@H]12
inactive: [1] | [2] | [3] | [14] | [4] | [5] | [6] | [7] | [8] | [16] | [17] | [9] | [10] | [11] | [12]

CC1(C)O[C@@H]2C[C@H]3[C@@H]4C[C@H](F)C5=CC(=O)CC[C@]5(C)[C@H]4[C@@H](O)C[C@]3(C)[C@]2(C(=O)CO)O1
49 µM (active) and inactive: [1]
inactive: [2] | [13] | [14] | [4] | [5] | [6] | [7] | [8] | [15] | [16] | [17] | [9] | [10] | [11] | [18] | [12]

C=C(C#N)C(=O)OCC
inactive and 15.4 µM (active): [15]
inactive: [1] | [2] | [3] | [4] | [5] | [6] | [7] | [8] | [9] | [10] | [11] | [12]

CC(=O)[C@@]1(O)CC[C@H]2[C@@H]3CCC4=CC(=O)CC[C@]4(C)[C@H]3CC[C@@]21C
inactive: [1] | [2] | [3] | [14] | [4] | [5] | [6] | [7] | [8] | [16] | [17] | [9] | [10] | [11] | [12]
